In PubChem BioAssay (Tox21):
Records with an inconclusive call do not appear. Activity calls are given as the source filed them. Unless noted, calls follow the shape of the full dose curve.

Tests used:
[1] = Nuclear factor erythroid 2-related factor 2/antioxidant responsive element (Nrf2/ARE) small molecule agonists: qHTS cell viability counter screen in human keratinocytes (AID 1919968; active = well fitted curve in the direction sought with a large enough effect in the repeat runs; an effect the other way counts as inactive or inconclusive; also: nearly all actives have a fitted effect of over 55% in size; also: potency is read from the fitted curve at half-maximal effect)
Method in brief: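 Stably transfected HaCaT (KeratinoSens), 1,500/well. Test agents in DMSO were applied for 23 h, 37 C/5% CO2. CellTiter-Fluor was incubated 1 h before the fluorescence read.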

[2] = Nuclear factor erythroid 2-related factor 2/antioxidant responsive element (Nrf2/ARE) small molecule agonists: luciferase reporter gene qHTS assay in human keratinocytes (AID 1919969); also: nearly all actives have a fitted effect of over 35% in size; also: potency is read from the fitted curve at half-maximal effect
[3] = target: Gonadotropin-releasing hormone receptor (Homo sapiens) (UniProt P30968); experiment: Human gonadotropin-releasing hormone receptor (GnRHR) small molecule agonists, calcium flux assay in GnRHR-HEK293 cells (AID 1920063); also: nearly all actives have a fitted effect of over 35% in size; also: potency is read from the fitted curve at half-maximal effect
Gonadotropin-releasing hormone receptor (Homo sapiens), sequence (P30968 whole entry, looked up): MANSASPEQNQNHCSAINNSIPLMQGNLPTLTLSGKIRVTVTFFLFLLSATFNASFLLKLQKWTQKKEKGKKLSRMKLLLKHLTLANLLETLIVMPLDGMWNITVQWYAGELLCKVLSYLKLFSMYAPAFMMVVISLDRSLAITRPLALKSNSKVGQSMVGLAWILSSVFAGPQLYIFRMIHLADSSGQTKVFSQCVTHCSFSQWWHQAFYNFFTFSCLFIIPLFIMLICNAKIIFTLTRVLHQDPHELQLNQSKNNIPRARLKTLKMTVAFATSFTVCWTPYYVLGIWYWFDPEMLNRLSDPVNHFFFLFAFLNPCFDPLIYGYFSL
Method in brief: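 Stable human GnRHR HEK293 line. 18 h plating, then calcium dye for 1 h at 37 C. Agonist-mode compound addition from DMSO stocks; fluorescence monitored 3 min.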

[4] = target: KiSS-1 receptor (Homo sapiens) (UniProt Q969F8); experiment: Human kisspeptin (KISS1R) small molecule agonists, calcium flux assay in KISS1R-HEK293 cells (AID 1920064; active = well fitted curve in the direction sought with a large enough effect in the repeat runs; an effect the other way counts as inactive or inconclusive)
KiSS-1 receptor (Homo sapiens), sequence (Q969F8 whole entry, looked up): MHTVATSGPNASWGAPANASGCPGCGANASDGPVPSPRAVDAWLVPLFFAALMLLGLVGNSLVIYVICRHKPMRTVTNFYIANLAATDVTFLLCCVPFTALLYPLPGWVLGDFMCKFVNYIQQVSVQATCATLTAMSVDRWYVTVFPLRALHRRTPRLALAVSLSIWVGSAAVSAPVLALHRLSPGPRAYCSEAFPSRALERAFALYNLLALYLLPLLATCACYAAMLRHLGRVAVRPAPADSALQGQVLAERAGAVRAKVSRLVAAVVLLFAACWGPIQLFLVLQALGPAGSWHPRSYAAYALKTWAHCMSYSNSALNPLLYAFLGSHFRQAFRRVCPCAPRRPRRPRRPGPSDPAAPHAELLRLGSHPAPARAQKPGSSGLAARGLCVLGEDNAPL
Method in brief: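 After overnight (18 h) culture at 37 C/5% CO2, human KISS1R-HEK293 cells received calcium dye for 1 h, then test compound; emission at 540 nm (excitation 480 nm) was tracked for 3 min.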

[5] = G protein-coupled receptor (GPCR) small molecule agonists, calcium flux assay: HEK293 wild type cell line counter screen (AID 1920065)
Method in brief: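 Following 18 h incubation at 37 C/5% CO2, plates got calcium dye for 1 h; compounds, ATP or DMSO were then pinned in and fluorescence followed kinetically (480/540 nm).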

[6] = p53 small molecule agonists, cell-based qHTS assay with human liver microsomes (AID 1963577);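 also: p53 response element beta-lactamase reporter cells with liver microsomes plus NADPH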
Method in brief: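 Steps: plate p53RE-bla cells, incubate 5 h at 37 C; add compound in DMSO; add microsomes (0.5 mg/mL final) and NADPH (0.5 mg/mL final); incubate 16 h at 37 C; add LiveBLAzer, 2 h RT; read fluorescence.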

[7] = p53 small molecule agonists, cell-based qHTS assay with rat liver microsomes (AID 1963578)
Method in brief: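 Metabolic activation is supplied by rat liver microsomes with NADPH (each 0.5 mg/mL final). p53RE-bla cells incubate with compound 16 h at 37 C; reporter activity is measured by LiveBLAzer fluorescence.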

[8] = p53 small molecule agonists, cell-based qHTS assay with human liver microsomes: qHTS cell viability counter screen (AID 1963579); also: nearly all actives have a fitted effect of over 45% in size; also: potency is read from the fitted curve at half-maximal effect
Method in brief: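 After the 460/530 nm beta-lactamase read, CellTiter-Glo was added to the same wells and luminescence measured after 30 min at room temperature, giving viability of p53RE-bla cells treated 16 h with compounds plus microsomes and NADPH.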

[9] = p53 small molecule agonists, cell-based qHTS assay (AID 1963582; active = well fitted activation curve with a large enough effect in the signal ratio in the repeat runs, not every such curve was filed as active; the % refers to the signal ratio)
Method in brief: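 Measured: fluorescence from cleaved LiveBLAzer substrate. System: p53RE-bla cells, 16 h compound treatment at 37 C, 2 h substrate step at room temperature.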

[10] = target: 5-hydroxytryptamine receptor 2A (Homo sapiens) (UniProt P28223); experiment: 5-hydroxytryptamine receptor 2A (HTR2A) small molecule antagonists, cell-based qHTS assay (AID 1963586); also: nearly all actives have a fitted effect of over 45% in size; also: potency is read from the fitted curve at half-maximal effect
5-hydroxytryptamine receptor 2A (Homo sapiens), sequence (P28223 whole entry, looked up): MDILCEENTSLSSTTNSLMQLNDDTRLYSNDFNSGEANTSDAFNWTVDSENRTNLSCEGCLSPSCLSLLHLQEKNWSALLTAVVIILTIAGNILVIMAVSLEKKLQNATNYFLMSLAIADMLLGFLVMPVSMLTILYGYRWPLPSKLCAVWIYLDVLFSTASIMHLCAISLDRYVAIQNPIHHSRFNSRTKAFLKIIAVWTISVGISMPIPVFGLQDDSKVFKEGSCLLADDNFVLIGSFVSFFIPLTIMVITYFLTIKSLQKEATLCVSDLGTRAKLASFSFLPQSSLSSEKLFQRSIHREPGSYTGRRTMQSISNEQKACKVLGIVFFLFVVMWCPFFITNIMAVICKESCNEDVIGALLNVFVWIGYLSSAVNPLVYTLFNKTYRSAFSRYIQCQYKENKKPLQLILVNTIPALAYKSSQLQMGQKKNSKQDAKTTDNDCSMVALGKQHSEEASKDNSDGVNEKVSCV
Method in brief: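 CHO cells stably expressing human HTR2A were plated for 18 h at 37 C, then loaded with calcium dye for 1 h. Compounds were preincubated 5 min at room temperature before DOI (4 nM solution) was added. Kinetic fluorescence was read for 3 min.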

[11] = target: 5-hydroxytryptamine receptor 2A (Homo sapiens) (UniProt P28223); experiment: 5-hydroxytryptamine receptor 2A (HTR2A) small molecule agonists, cell-based qHTS assay (AID 1963587); also: nearly all actives have a fitted effect of over 30% in size; also: potency is read from the fitted curve at half-maximal effect
Method in brief: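 Kinetic calcium-flux fluorescence (2 min, 1 sec intervals) after compound addition in agonist mode. HTR2A-CHO cells were cultured 18 h, then dye-loaded 1 h at 37 C.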

[12] = target: Muscarinic acetylcholine receptor M1 (Homo sapiens) (UniProt P11229); experiment: Cholinergic receptor muscarinic 1 (CHRM1) small molecule antagonists, cell-based qHTS assay (AID 1963588); also: nearly all actives have a fitted effect of over 40% in size; also: potency is read from the fitted curve at half-maximal effect
Muscarinic acetylcholine receptor M1 (Homo sapiens), sequence (P11229 whole entry, looked up): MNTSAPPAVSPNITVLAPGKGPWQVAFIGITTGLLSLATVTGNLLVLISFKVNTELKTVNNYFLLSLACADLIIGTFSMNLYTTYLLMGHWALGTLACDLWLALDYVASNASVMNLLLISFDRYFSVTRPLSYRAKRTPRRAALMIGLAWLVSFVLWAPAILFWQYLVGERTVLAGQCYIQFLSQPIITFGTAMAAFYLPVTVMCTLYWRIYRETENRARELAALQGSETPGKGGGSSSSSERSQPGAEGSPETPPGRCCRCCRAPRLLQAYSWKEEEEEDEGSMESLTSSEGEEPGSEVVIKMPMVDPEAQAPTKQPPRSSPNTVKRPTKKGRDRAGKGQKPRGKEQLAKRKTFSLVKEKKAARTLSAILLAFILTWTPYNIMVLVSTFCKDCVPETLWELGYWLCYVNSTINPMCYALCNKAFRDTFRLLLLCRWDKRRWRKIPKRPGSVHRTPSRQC
Method in brief: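 Compounds were tested at 15 concentrations in three independent runs. Dye-loaded CHRM1-CHO cells were exposed 5 min at room temperature before stimulation by acetylcholine added at 50nM. Intracellular calcium was read kinetically on FDSS for 3 min.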

[13] = target: Muscarinic acetylcholine receptor M1 (Homo sapiens) (UniProt P11229); experiment: Cholinergic receptor muscarinic 1 (CHRM1) small molecule agonists, cell-based qHTS assay (AID 1963589); also: nearly all actives have a fitted effect of over 35% in size
Method in brief: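 Kinetic fluorescence (1 s intervals) of calcium-sensitive dye in human M1 CHO cells after compound addition; cells pre-incubated 18 h at 37 C/5% CO2 and dye-loaded 1 h.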

[14] = cAMP Responsive Elements (CRE) small molecule agonists, cell-based qHTS assay (AID 1963590)
Method in brief: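 Test agents in DMSO were incubated 3 h at 37 C/5% CO2 with CRE-bla HEK 293T cells seeded 18 h earlier; LiveBLAzer B/G FRET substrate was added and read after 2 h at room temperature.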

[15] = target: Beta-2 adrenergic receptor (Homo sapiens) (UniProt P07550); experiment: Adrenergic beta2 receptor (ADRB2) small molecule antagonists, cell-based qHTS assay (AID 1963592); also: nearly all actives have a fitted effect of over 50% in size; also: potency is read from the fitted curve at half-maximal effect
Beta-2 adrenergic receptor (Homo sapiens), sequence (P07550 whole entry, looked up): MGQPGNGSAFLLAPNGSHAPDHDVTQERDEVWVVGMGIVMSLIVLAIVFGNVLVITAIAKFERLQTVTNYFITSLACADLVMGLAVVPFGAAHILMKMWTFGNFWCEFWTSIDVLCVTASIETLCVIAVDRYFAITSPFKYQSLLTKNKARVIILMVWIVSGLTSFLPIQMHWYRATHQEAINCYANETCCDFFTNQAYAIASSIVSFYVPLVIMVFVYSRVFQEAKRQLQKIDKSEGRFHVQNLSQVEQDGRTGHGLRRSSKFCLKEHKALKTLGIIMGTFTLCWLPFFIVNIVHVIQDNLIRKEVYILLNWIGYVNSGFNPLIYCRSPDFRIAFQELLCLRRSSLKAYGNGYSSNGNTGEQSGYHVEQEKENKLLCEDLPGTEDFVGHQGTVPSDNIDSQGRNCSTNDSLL
Method in brief: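 Assay format: CHO-ADRB2 cells, 18-20hr seeding at 37C/5% CO2, then compound plus 1nM isoproterenol agonist mix for 0.5hr RT. Homogeneous time-resolved fluorescence cAMP detection after 1hr, expressed as 665/615 nm ratio.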

[16] = target: Beta-2 adrenergic receptor (Homo sapiens) (UniProt P07550); experiment: Adrenergic beta2 receptor (ADRB2) small molecule agonists, cell-based qHTS assay (AID 1963593);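 also: CHO cells stably overexpressing human ADRB2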
Method in brief: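 CHO cells stably over-expressing ADRB2 were plated overnight at 37C, then dosed with compounds plus a stimulation mix containing 100uM IBMX and 25uM Ro-20-1724 for 0.5hr at room temperature. cAMP was measured by HTRF competition, 1hr.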

[17] = target: D(2) dopamine receptor (Homo sapiens) (UniProt P14416); experiment: Dopamine D2 receptor (DRD2) small molecule agonists, cell-based qHTS assay (AID 1963594); also: nearly all actives have a fitted effect of over 35% in size
D(2) dopamine receptor (Homo sapiens), sequence (P14416 whole entry, looked up): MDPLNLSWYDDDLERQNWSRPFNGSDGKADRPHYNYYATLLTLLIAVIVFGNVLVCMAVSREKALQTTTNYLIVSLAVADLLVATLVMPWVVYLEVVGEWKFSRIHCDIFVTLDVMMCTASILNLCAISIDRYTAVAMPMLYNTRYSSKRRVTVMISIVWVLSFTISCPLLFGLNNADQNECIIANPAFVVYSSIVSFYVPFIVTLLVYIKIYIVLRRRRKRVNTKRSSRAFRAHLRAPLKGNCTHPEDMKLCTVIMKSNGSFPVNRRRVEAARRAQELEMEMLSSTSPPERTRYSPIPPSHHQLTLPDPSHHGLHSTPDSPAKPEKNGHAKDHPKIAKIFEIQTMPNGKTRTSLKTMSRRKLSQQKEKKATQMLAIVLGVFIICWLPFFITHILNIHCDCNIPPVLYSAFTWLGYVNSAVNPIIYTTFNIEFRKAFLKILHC
Method in brief: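 cAMP accumulation in DRD2-HEK293 cells measured by HTRF after 1 h detection; compounds added 10 min before NKH477 (200nM […]) forskolin-analogue stimulation, 30 min at room temperature, with Ro20-1724 present at 0.1 mM final.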

[18] = target: D(2) dopamine receptor (Homo sapiens) (UniProt P14416); experiment: Dopamine D2 receptor (DRD2) small molecule antagonists, cell-based qHTS assay (AID 1963595; active = well fitted inhibition curve with a large enough effect in the signal ratio in the repeat runs, with a control signal flat; the % refers to the signal ratio)
Method in brief: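 DRD2-HEK293; 0.1 mM Ro20-1724; cpd 10 min RT; NKH477 200 nM + quinpirole 12 nM, 30 min RT; HTRF cAMP (cAMP-d2/anti-cAMP cryptate), 665/620 nm ratio after 1 h.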

[19] = p53 small molecule agonists, cell-based qHTS assay: qHTS cell viability counter screen (AID 1963581); also: nearly all actives have a fitted effect of over 45% in size; also: potency is read from the fitted curve at half-maximal effect
Method in brief: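 qHTS counter screen: 16 h compound exposure at 37 C of p53RE-bla HCT-116 cells (4,000 per well, seeded 5 h prior), cell viability by ATP luminescence.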

[20] = cAMP Responsive Elements (CRE) small molecule antagonists, cell-based qHTS assay (AID 1963591; active = well fitted inhibition curve with a large enough effect in the signal ratio in the repeat runs, not every such curve was filed as active; the % refers to the signal ratio)
Method in brief: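 Reporter line CRE-bla HEK 293T in dialyzed-FBS DMEM; cells preincubated 18 h, treated 3 h with compound plus NKH477 (0.25 uM final); LiveBLAzer FRET, 2 h RT.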

Measured: Potency

CN1CC(=O)N/C1=N/C(=O)Nc1cccc(Cl)c1
inactive: [1] | [2] | [3] | [4] | [5] | [6] | [7] | [8] | [9] | [10] | [11] | [12] | [13] | [14] | [15] | [16] | [17] | [18]

C=CCNc1nc(NCC=C)nc(N2CCN(C(c3ccc(F)cc3)c3ccc(F)cc3)CC2)n1
inactive: [2] | [3] | [4] | [5] | [6] | [7] | [8] | [19] | [12] | [13] | [14] | [20] | [17] | [18]
active: [1] 4.22 µM | [10] 5.16 µM | [11] 2.68 µM | [15] 11.9 µM

Cc1cc(F)ccc1-c1cc(N2CC[C@@H](O)[C@H]2CO)ncc1N(C)C(=O)C(C)(C)c1cc(C(F)(F)F)cc(C(F)(F)F)c1
active: [1] 19 µM | [8] 14.3 µM | [19] 16 µM
inactive: [2] | [3] | [4] | [5] | [6] | [7] | [10] | [11] | [12] | [13] | [17] | [18]

C=CCSSCCC
inactive: [1] | [2] | [3] | [4] | [5] | [6] | [7] | [8] | [9] | [10] | [11] | [12] | [13] | [14] | [20] | [15] | [16] | [17] | [18]

O=C=Nc1cccc(C(F)(F)F)c1
inactive: [1] | [2] | [3] | [4] | [5] | [6] | [7] | [8] | [19] | [12] | [13] | [14] | [20] | [15] | [17] | [18]

Nc1cc([N+](=O)[O-])cc(Cl)c1O
inactive: [1] | [2] | [3] | [4] | [5] | [6] | [7] | [8] | [19] | [9] | [12] | [13] | [15] | [17] | [18]

CC12CCCC=C1C(=O)OC2=O (stereo not given)
inactive: [1] | [2] | [3] | [4] | [5] | [6] | [7] | [8] | [19] | [11] | [13] | [14] | [20] | [15] | [17] | [18]

OCCN(CCO)c1ccccc1
inactive: [1] | [2] | [3] | [4] | [5] | [6] | [7] | [8] | [19] | [9] | [11] | [12] | [13] | [14] | [20] | [17] | [18]

CCCC1CCC(=O)O1 (stereo not given)
inactive: [1] | [2] | [3] | [4] | [5] | [6] | [7] | [8] | [9] | [10] | [11] | [12] | [13] | [14] | [15] | [16]

CCCCCCCCCCCC(=O)NCCCN(C)C
inactive: [2] | [4] | [5] | [6] | [7] | [11] | [13] | [15] | [16]
active: [1] 27.3 µM | [3] 30.9 µM | [8] 45.8 µM | [19] 32.4 µM | [10] 1.68 µM | [12] 8.4 µM

O=C(c1ccc(O)cc1)c1ccc(Cl)cc1
inactive: [1] | [2] | [3] | [4] | [5] | [6] | [7] | [8] | [19] | [10] | [11] | [12] | [13] | [15] | [17] | [18]

CO[C@H]1C=CO[C@@]2(C)Oc3c(C)c(O)c4c(O)c(cc(O)c4c3C2=O)NC(=O)/C(C)=C\C=C/[C@H](C)[C@H](O)[C@@H](C)[C@@H](O)[C@@H](C)[C@H](OC(C)=O)[C@@H]1C
inactive: [3] | [4] | [5] | [6] | [7] | [8] | [19] | [10] | [11] | [13] | [20] | [17]
active: [1] 54.9 µM | [2] 27.5 µM

C=CC/C=C/C
inactive: [1] | [2] | [3] | [4] | [5] | [6] | [7] | [8] | [19] | [11] | [12] | [13] | [14] | [20] | [15] | [18]

O[C@@H](COc1cccc2ncccc12)CN1CCN(C2c3ccccc3[C@@H]3[C@H](c4ccccc42)C3(F)F)CC1 (stereo not given in full)
inactive: [1] | [2] | [3] | [4] | [5] | [6] | [7] | [8] | [19] | [11] | [15] | [17] | [18]
active: [12] 3.65 µM
